In PubChem BioAssay (NCI):
This is part of a sample that, as a whole, favours compounds with a hit. Of some 83,000 tested, about 20% had one in any assay.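 Growth was measured after 48 h exposure to one concentration of compound in 96-well plates. Values under 10 count as active.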 A number with no mark means an inactive call. Active and inactive are the calls of the source.

Test system: SK-OV-3 ovarian
Assay: NCI-60 one-dose screen, 48 h (100 = growth as untreated, 0 = no growth, -100 = all killed)
Conditions: 10 µM

Row | Structure (SMILES) | growth
1 | O=C(/C=C/c1ccc(Br)cc1)c1nc2ccccc2n1Cc1ccc(Br)cc1 | 79.1%
2 | COC(=O)CCn1c(-c2ccc(-n3cc(-c4ccc(O[C@H]5O[C@@H]6OC7(C)CC[C@H]8[C@H](C)CC[C@@H]([C@H]5C)[C@@]68OO7)cc4)nn3)cc2)nc2ccccc21 | 33.1%
3 | CC1=C(C=O)C2=C(C)C3(CC3)[C@@](C)(O)C(=O)C2=C1 | -3.31% (active)
4 | N#C[Se]CC(=O)Nc1cccc(C(F)(F)F)c1 | 14%
5 | CCC[Se]C(=O)c1ccc(C(=O)[Se]CCC)s1 | -31.1% (active)
6 | C[C@H]1[C@@H](CC(=O)N[C@@H](Cc2coc3ccccc23)B(O)O)O[C@@H]2OC3(C)CC[C@H]4[C@H](C)CC[C@@H]1[C@@]24OO3 | -22.9% (active)
7 | O=C(/C=C/c1ccco1)c1nc2ccccc2n1Cc1ccc(F)cc1 | 85.5%
8 | COC(=O)C[C@](O)(CCC(C)C)C(=O)O[C@H]1C(OC)=C[C@@]23CCCN2CCc2cc4c(cc2[C@@H]13)OCO4 | -8.41% (active)
9 | C[C@H]1[C@H](OC(=O)CCC(=O)N(CCCc2cn(-c3ccc(C#N)cc3)nn2)CCNc2ccnc3cc(Cl)ccc23)O[C@@H]2OC3(C)CC[C@H]4[C@H](C)CC[C@@H]1[C@@]24OO3 | 84.4%

Test system: IGROV1 ovarian
Assay: as above
Conditions: 10 µM

Row | Structure (SMILES) | growth
10 | COc1cc2cc(C(=O)N3C[C@@H](CCl)c4c3cc(OC(=O)N3CCN(C)[C@@H]5CSSC[C@H]53)c3ccccc43)[nH]c2c(OC)c1OC | -61% (active)
11 | CC1=C(CCC=O)C2=C(C)C3(CC3)[C@@](C)(O)C(=O)C2=C1 | -79.5% (active)
12 | COC(=O)C[C@](O)(CCC(C)C)C(=O)O[C@@H]1C(OC)=C[C@]23CCCN2CCc2cc4c(cc2[C@H]13)OCO4 | -29.3% (active)
13 | O=C(/C=C/c1ccc(Cl)cc1)c1nc2ccccc2n1Cc1ccc(F)cc1 | 29%
14 | CC[C@]12C=CCN3CC[C@@]4(c5ccc(OC)cc5N(C)[C@H]4[C@@](O)(C(=O)OC)[C@@H]1OC(=O)CCC[P+](C1CCCCC1)(C1CCCCC1)C1CCCCC1)[C@@H]32 | -85.9% (active)
15 | CC1=C2C(=C[C@@](C)(COP(=O)(Oc3ccccc3)Oc3ccccc3)[C@@H]2O)C(=O)[C@@](C)(O)C12CC2 | -75.8% (active)
16 | CC(=O)Oc1ccccc1C(=O)NC([Se])=NC1CCCCC1 | -46% (active)
17 | CCOP(=O)(CC(F)(F)C(F)(F)F)OCC | 60.2%
18 | CC(C)C[C@H](NC(=O)CNC(=O)C[C@H]1O[C@@H]2OC3(C)CC[C@H]4[C@H](C)CC[C@@H]([C@H]1C)[C@@]24OO3)B(O)O | 2.58% (active)
19 | C[C@H]1[C@@H](Oc2ccc(-c3cn(-c4ccnc5cc(Cl)ccc45)nn3)cc2)O[C@@H]2OC3(C)CC[C@H]4[C@H](C)CC[C@@H]1[C@@]24OO3 | 34.3%
20 | C[C@H]1[C@H](OC(=O)CCC(=O)N(CCCc2cn(-c3ccc([N+](=O)[O-])cc3)nn2)CCNc2ccnc3cc(Cl)ccc23)O[C@@H]2OC3(C)CC[C@H]4[C@H](C)CC[C@@H]1[C@@]24OO3 | 44.9%
21 | COc1cc2cc(C(=O)N3C[C@@H](CCl)c4c3cc(OC(=O)N3CCN(C)[C@@H]5CSSC[C@@H]53)c3ccccc43)[nH]c2c(OC)c1OC | 7.55% (active)
22 | COc1cc2cc(C(=O)N3C[C@@H](CCl)c4c3cc(OC(=O)N3CCN(C(=O)CCC(=O)N5CCN(C)CC5)[C@@H]5CSSC[C@@H]53)c3ccccc43)[nH]c2c(OC)c1OC | -50.7% (active)
23 | COC(=O)c1ccc(-n2cc(CCCN(CCNc3ccnc4cc(Cl)ccc34)C(=O)CCC(=O)O[C@@H]3O[C@@H]4OC5(C)CC[C@H]6[C@H](C)CC[C@@H]([C@H]3C)[C@@]46OO5)nn2)cc1 | 40.4%
24 | O=C([Se]C1C=CCCC1)c1ccc(C(=O)[Se]C2C=CCCC2)s1 (stereo not drawn) | -90.4% (active)
25 | O=C(/C=C/c1cccc(Br)c1)c1nc2ccccc2n1Cc1ccc(F)cc1 | 40.4%
26 | CC[C@]12C=CCN3CC[C@@]4(c5ccc(OC)cc5N(C)[C@H]4[C@@](O)(C(=O)OC)[C@@H]1OC(=O)CCC[P+](c1ccc(C)cc1)(c1ccc(C)cc1)c1ccc(C)cc1)[C@@H]32 | -89.5% (active)
27 | O=C(NC([Se])=NC1CCCCC1)c1ccccc1 | 13.6%
28 | O=C(/C=C/c1ccc(F)cc1)c1nc2ccccc2n1Cc1ccc(F)cc1 | 14.9%
29 | O=C(/C=C/c1ccccc1)c1nc2ccccc2n1Cc1ccc(Br)cc1 | -57.8% (active)

Row | Structure (SMILES) | growth
30 | C=CC[Se]C(=O)c1cncc(C(=O)[Se]CC=C)c1 | -92% (active)
31 | COc1ccc(OC)c(/C=C/C(=O)c2nc3ccccc3n2Cc2ccc(F)cc2)c1 | -7.29% (active)
32 | O=C(/C=C/c1ccc(F)cc1)c1nc2ccccc2n1Cc1ccc(Br)cc1 | -35% (active)
33 | CC[C@]12C=CCN3CC[C@@]4(c5ccc(OC)cc5N(C)[C@H]4[C@@](O)(C(=O)OC)[C@@H]1OC(=O)CCCC[P+](c1ccc(C)cc1)(c1ccc(C)cc1)c1ccc(C)cc1)[C@@H]32 | -91.8% (active)
34 | CC(C)N=C([Se])NC(=O)c1cccs1 | 1.76% (active)
35 | CC1=C(CCC=NNC(N)=O)C2=C(C)C3(CC3)[C@@](C)(O)C(=O)C2=C1 | -34% (active)
36 | Cc1ccc2[nH]c(=S)n(-c3ccc(F)cc3)c(=O)c2c1 | 106%
37 | C#CC[Se]C(=O)c1ccc2n[se]nc2c1 | 77.7%
38 | CC1=C(COCCOC(=O)c2ccc(S(=O)(=O)F)cc2)C2=C(C)C3(CC3)[C@@](C)(O)C(=O)C2=C1 | -24.3% (active)
39 | CC12CCC3(CCC(=O)NCCCNc4ccnc5cc(Cl)ccc45)[C@@](C)(OO[C@]3(C)O1)O2 | -23.3% (active)
40 | O=C(/C=C/c1ccc(Br)cc1)c1nc2ccccc2n1Cc1ccc(Br)cc1 | -18% (active)
41 | COC(=O)CCn1c(-c2ccc(-n3cc(-c4ccc(O[C@H]5O[C@@H]6OC7(C)CC[C@H]8[C@H](C)CC[C@@H]([C@H]5C)[C@@]68OO7)cc4)nn3)cc2)nc2ccccc21 | 21.7%
42 | CC1=C(C=O)C2=C(C)C3(CC3)[C@@](C)(O)C(=O)C2=C1 | 53.6%
43 | N#C[Se]CC(=O)Nc1cccc(C(F)(F)F)c1 | -64.5% (active)
44 | CCC[Se]C(=O)c1ccc(C(=O)[Se]CCC)s1 | -67.3% (active)
45 | C[C@H]1[C@@H](CC(=O)N[C@@H](Cc2coc3ccccc23)B(O)O)O[C@@H]2OC3(C)CC[C@H]4[C@H](C)CC[C@@H]1[C@@]24OO3 | -16.1% (active)
46 | O=C(/C=C/c1ccco1)c1nc2ccccc2n1Cc1ccc(F)cc1 | 52.5%
47 | COC(=O)C[C@](O)(CCC(C)C)C(=O)O[C@H]1C(OC)=C[C@@]23CCCN2CCc2cc4c(cc2[C@@H]13)OCO4 | -19.3% (active)
48 | C[C@H]1[C@H](OC(=O)CCC(=O)N(CCCc2cn(-c3ccc(C#N)cc3)nn2)CCNc2ccnc3cc(Cl)ccc23)O[C@@H]2OC3(C)CC[C@H]4[C@H](C)CC[C@@H]1[C@@]24OO3 | 44.5%
